Records with an inconclusive call do not appear. Active and inactive are the calls of the source.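 How the source made its calls, unless noted: active means response below a set limit, under 55% cells CD8-positive and vesicle-bound, and CD8 cells' 90th-percentile brightness under 279; inactive means the rest.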
How the values were obtained:
[1] = rapamycin-like changes in RPL19A-GFP expression – cell-based, S. cerevisiae, multiplex flow cytometry, primary screen (AID 1862; in the data active means percent of DMSO control GFP below about 86%;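 further: lower values mimic rapamycin by blocking the RPL19A rise seen in DMSO cells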); details: S. cerevisiae RPL19A-GFP strain, flow cytometry fluorescence, 3 h; at 10 µM; stronger effect = lower value
[2] = TOR pathway GLN3 branch reporter MEP2-GFP changes – S. cerevisiae, multiplex flow cytometry, primary screen (AID 1867;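 active means GFP response, as percent of the DMSO control, above the screen-wide mean plus 3 SD, about 139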;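 further: median GFP channel fluorescence of barcode-gated MEP2-GFP cells measured by flow cytometry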); details: S. cerevisiae MEP2-GFP strain, 3 h, at 10 µM, stronger effect = higher value, 100% means same as DMSO wells
[3] = TOR pathway RTG branch CIT2 reporter changes – S. cerevisiae, GFP fusion, multiplex flow cytometry, primary screen (AID 1870;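 active means percent response above a set limit, the screen-wide mean plus 3 SD, cut at about 130% in these data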;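 further: barcoded CIT2-GFP strain pooled with four other GFP strains with rapamycin as positive control; median GFP fluorescence per well over plate mean of DMSO wells so 100% = DMSO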); details: S. cerevisiae CIT2-GFP expression, 3 h, at 10 µM, stronger effect = higher value
[4] = TOR pathway LAP4-GFP level changes – S. cerevisiae, multiplex flow cytometry, primary screen (AID 1873;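 active means GFP signal, as percent of the solvent control, above the screen mean plus 3 SD, about 149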); details: S. cerevisiae LAP4-GFP expression, 3 h, at 10 µM, stronger effect = higher value
[5] = yeast AGP1-GFP level changes, GLN3 branch – cell-based, multiplex flow cytometry, S. cerevisiae, primary screen (AID 1887;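 active means GFP signal above the screen-wide mean plus 3 SD, that is over about 124.5% of the solvent control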;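 further: AGP1-GFP fusion strain of S. cerevisiae within a five-strain barcoded multiplex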); details: 3 h, at 10 µM, stronger effect = higher value
[6] = reduced mouse 2C T cell binding to pMHC/ICAM-1 vesicles – MLPCN validation set, flow cytometry, LFA-1/ICAM-1 modulator project, pilot screen (AID 2523); details: 2C mouse CD8+ T cells, at 7 µM, stronger effect = lower value; double positive events: measured here: CD8+/vesicle+ event percentage;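 on vesicle binding response: mean PE anti-B7-1 fluorescence of CD8+ cells relative to row control; 100% = QL9-loaded vesicles with DMSO vehicle in the same plate row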
[7] = molecular target: Integrin beta-1 (Homo sapiens) + Integrin alpha-4 (Homo sapiens) (UniProt P13612+P05556); experiment: alpha4beta1 integrin LIBS antibody binding reduction – U937 cells, HUTS-21 mAb, flow cytometry, validation set, VLA-4 allosteric modulator project, pilot screen (AID 2674;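 active means inhibition above 50%, about 3 SD of the validation set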;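 further: antibody binding induced by the VLA-4 ligand LDV present at three times its Kd; 0% = LDV ligand with antibody and no compound and 100% = antibody without LDV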); details: HUTS-21 LIBS mAb binding, at 6.7 µM, stronger effect = higher value, binding induced by LDV ligand
[8] = calorie-restriction mimetic ROS inhibitors, yeast – validation compound set, pilot screen (AID 2706;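 active means superoxide response below 65% of plate, a cut near 3 SD across the whole screen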;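 further: yeast exposed to compound for one week at 30 degrees C before staining; 100% = mean of all compound wells on the same plate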); details: S. cerevisiae aging, superoxide DHE fluorescence; at 10 µM; stronger effect = lower value
[9] = molecular target: Beta-adrenergic receptor kinase 1 (Homo sapiens) (UniProt P25098); experiment: GRK2 binders displacing RNA aptamer, biochemical, validation, human GRK2, bead flow cytometry (AID 488806;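 active means aptamer binding inhibition above 30%, about 3 SD of noise from non-fluorescent compounds; inactive means inhibition at or below 30%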); details: bead-bound GRK2, FAM-aptamer displacement, at 10 µM, stronger effect = higher value
[10] = molecular target: Beta-2 adrenergic receptor (Homo sapiens) (UniProt P07550); experiment: agonist-induced loss of surface beta2AR – cell-based, FAP fluorogen, flow cytometry, validation set, pilot screen (AID 504459;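 active means percent response above 42, roughly 3 SD of non-fluorescent test compounds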;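 further: agonist-driven loss of surface beta2AR via internalization measured by FAP dye flow cytometry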); details: Am2.2-beta2AR cells, at 10 µM, stronger effect = higher value
[11] = molecular target: AP-2 complex subunit beta (Homo sapiens) (UniProt P63010); experiment: beta-arrestin/AP2 interaction blockers – biochemical, validation set, GST-AP2 beads, flow cytometry, pilot screen (AID 504541;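 active means inhibition above 54%, about 3 SD of non-fluorescent compounds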;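 further: AP2 carries R879A mutation and is captured from E. coli lysate; bead-bound FITC arrestin peptide fluorescence measuring arrestin peptide binding to AP2; 0% = DMSO wells and 100% = excess unlabeled arrestin peptide control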); details: FITC arrestin peptide, at 10 µM, stronger effect = higher value, AP2 beta2 appendage fragment, R879A mutant
[12] = cytosolic pH regulators acting via V-ATPase – S. cerevisiae, pHLuorin, HTS validation (AID 504600; in the data active means response above about 15%;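 further: plate controls were DMSO for no effect and reference compound for full effect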); details: V-ATPase proton transport, at 10 µM, stronger effect = higher value
[13] = test system: anti-desmoglein-3 scFv antibody binding to human DSG3; experiment: blockers of pathogenic pemphigus antibody–desmoglein-3 binding – biochemical, validation compound set, bead-based, flow cytometry, pilot screen (AID 588368;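 active means binding below the plate cutoff, the plate median minus 3 SD, with a reading above zero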;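 further: signal is the median channel fluorescence of bead-bound GFP antibody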); details: Protein G beads, DSG3-Fc, scFv-GFP binding, at 10 µM, stronger effect = lower value
[14] = Nile Red efflux blockade in pump-expressing yeast – validation compound set, multiplex, phenotypic, pilot screen (AID 588506;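 active means efflux inhibition above 0.42, the validation set average plus 4 SD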;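 further: Nile Red retained in cells so higher fluorescence means more efflux inhibition; 0 = negative control wells and 1 = enniatin B 25 µM full block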); details: S. cerevisiae pump-expressing triplex, Nile Red efflux flow cytometry; at 10 µM; stronger effect = higher value; the pumps come from Candida albicans
[15] = molecular target: ATP-binding cassette sub-family B member 6 (Homo sapiens) (UniProt Q9NP58); experiment: blockers of ABCB6-driven porphyrin uptake – K562-ABCB6 cells, flow cytometry, validation set, pilot screen (AID 588550;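 active means inhibition above the screen-wide mean plus 3 SD, about 51%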;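 further: 0% = DMSO wells and 100% = benzethonium chloride 70 µM positive control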); details: K562-ABCB6 porphyrin accumulation, 1 h, at 10 µM, stronger effect = higher value
[16] = AML differentiation inducers, ER-HoxA9 marrow cells – cell-based, GFP/MAC1 double positive, flow cytometry, validation set, primary screen (AID 588685;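 active means differentiation response of at least 50%, scaled between solvent and reference control, from cells with both markers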;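 further: compound exposure lasts four days before antibody staining and flow analysis; 0% = DMSO wells and 100% = 5 µM fulvestrant positive control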); details: stronger effect = higher value, normalized: vehicle 0, fulvestrant 100

ATP-binding cassette sub-family B member 6 (Homo sapiens), sequence (Q9NP58 whole entry, looked up): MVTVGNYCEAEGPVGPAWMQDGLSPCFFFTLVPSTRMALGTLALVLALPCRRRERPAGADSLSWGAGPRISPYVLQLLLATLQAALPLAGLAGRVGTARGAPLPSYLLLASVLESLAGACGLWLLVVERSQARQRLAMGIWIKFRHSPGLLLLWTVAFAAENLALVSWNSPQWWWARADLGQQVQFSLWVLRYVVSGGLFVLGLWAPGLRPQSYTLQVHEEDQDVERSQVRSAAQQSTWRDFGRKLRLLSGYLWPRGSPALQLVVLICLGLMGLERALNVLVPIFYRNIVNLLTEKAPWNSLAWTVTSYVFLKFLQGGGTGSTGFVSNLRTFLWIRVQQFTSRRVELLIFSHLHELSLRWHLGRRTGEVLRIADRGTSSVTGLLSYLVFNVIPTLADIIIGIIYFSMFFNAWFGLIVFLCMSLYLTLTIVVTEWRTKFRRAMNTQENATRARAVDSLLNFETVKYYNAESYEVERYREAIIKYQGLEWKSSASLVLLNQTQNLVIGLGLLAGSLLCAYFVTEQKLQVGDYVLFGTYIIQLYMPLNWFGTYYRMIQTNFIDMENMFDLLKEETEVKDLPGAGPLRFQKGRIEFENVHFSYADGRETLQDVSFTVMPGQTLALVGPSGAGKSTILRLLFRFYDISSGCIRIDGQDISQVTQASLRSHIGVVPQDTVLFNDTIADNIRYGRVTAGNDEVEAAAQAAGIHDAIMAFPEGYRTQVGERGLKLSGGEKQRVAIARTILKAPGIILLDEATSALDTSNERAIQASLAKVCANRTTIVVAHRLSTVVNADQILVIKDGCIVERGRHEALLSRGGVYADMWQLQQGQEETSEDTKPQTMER
Beta-adrenergic receptor kinase 1 (Homo sapiens), sequence (P25098 whole entry, looked up): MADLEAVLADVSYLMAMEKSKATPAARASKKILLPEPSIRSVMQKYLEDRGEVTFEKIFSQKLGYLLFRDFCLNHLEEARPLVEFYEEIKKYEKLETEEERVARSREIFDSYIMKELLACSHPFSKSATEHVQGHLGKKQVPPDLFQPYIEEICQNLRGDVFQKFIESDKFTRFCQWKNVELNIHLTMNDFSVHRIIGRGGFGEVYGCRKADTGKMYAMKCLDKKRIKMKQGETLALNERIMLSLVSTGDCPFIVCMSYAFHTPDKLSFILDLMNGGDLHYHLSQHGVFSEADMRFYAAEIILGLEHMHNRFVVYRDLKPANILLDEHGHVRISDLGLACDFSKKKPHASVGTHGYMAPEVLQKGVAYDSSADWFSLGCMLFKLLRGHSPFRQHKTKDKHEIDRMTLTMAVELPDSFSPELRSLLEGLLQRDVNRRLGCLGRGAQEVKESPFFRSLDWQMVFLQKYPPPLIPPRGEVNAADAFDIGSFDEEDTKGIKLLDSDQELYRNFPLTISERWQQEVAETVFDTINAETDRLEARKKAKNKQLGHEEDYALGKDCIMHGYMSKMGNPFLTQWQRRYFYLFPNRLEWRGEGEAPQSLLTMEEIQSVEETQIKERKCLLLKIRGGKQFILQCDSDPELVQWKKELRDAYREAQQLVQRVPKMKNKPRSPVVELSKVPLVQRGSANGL
AP-2 complex subunit beta (Homo sapiens), sequence (P63010 whole entry, looked up, the tested form may be a part, one chain of several): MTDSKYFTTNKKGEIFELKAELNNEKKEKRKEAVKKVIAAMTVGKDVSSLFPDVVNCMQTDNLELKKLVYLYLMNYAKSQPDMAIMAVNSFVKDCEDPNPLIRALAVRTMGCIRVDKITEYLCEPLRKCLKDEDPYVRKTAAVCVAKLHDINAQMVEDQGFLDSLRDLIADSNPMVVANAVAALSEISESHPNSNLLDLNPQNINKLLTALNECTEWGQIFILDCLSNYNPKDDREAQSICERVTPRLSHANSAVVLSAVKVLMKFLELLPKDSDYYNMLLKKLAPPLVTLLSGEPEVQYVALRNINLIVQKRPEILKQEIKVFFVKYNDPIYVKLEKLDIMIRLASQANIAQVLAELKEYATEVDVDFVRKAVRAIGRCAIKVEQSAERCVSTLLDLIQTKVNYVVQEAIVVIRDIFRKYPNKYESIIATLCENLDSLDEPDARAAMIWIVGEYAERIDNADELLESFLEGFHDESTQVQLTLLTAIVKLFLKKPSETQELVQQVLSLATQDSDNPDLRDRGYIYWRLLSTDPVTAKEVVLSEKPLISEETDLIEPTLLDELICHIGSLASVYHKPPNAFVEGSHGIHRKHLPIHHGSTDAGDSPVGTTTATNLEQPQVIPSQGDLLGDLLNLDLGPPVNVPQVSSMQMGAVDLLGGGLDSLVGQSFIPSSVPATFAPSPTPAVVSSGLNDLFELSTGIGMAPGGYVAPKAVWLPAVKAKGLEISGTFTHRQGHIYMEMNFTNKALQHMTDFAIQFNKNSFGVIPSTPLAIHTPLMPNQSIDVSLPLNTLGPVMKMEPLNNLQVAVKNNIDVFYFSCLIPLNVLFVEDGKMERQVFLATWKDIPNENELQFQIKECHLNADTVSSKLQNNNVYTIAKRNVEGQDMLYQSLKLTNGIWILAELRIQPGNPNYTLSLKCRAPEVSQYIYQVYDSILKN
Beta-2 adrenergic receptor (Homo sapiens), sequence (P07550 whole entry, looked up): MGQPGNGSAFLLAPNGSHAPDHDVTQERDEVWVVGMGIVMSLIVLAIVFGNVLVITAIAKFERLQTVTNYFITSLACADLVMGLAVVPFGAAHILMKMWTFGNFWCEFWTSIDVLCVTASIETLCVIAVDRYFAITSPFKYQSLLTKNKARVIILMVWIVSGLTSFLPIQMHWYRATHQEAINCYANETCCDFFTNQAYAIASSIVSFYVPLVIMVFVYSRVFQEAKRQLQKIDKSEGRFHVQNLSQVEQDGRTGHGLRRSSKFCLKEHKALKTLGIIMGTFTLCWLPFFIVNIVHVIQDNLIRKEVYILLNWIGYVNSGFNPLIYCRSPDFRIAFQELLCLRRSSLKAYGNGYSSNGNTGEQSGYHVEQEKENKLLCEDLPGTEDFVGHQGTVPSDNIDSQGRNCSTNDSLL
Integrin beta-1 (Homo sapiens) + Integrin alpha-4 (Homo sapiens), sequence (P05556 whole entry, looked up): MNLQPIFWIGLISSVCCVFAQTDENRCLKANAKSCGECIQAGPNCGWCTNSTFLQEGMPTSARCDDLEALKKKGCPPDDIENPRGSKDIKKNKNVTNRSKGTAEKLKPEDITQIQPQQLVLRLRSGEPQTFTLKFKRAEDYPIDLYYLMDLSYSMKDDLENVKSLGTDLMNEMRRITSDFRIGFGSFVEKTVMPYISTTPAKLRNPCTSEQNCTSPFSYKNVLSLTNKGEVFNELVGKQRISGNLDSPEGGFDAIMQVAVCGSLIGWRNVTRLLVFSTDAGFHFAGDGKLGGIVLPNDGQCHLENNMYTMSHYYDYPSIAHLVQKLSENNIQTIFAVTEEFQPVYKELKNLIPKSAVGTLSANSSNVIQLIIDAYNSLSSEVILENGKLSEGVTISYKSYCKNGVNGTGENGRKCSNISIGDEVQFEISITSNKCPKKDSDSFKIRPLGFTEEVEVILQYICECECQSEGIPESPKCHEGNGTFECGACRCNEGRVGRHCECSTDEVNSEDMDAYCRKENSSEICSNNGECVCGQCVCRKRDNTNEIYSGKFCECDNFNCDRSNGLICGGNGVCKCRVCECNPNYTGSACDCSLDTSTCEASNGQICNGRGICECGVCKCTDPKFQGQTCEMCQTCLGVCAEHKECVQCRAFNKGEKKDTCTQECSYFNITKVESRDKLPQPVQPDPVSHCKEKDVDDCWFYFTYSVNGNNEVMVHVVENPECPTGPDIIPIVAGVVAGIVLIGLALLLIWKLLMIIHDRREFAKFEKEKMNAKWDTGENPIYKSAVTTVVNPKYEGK
Integrin beta-1 (Homo sapiens) + Integrin alpha-4 (Homo sapiens), sequence (P13612 whole entry, looked up): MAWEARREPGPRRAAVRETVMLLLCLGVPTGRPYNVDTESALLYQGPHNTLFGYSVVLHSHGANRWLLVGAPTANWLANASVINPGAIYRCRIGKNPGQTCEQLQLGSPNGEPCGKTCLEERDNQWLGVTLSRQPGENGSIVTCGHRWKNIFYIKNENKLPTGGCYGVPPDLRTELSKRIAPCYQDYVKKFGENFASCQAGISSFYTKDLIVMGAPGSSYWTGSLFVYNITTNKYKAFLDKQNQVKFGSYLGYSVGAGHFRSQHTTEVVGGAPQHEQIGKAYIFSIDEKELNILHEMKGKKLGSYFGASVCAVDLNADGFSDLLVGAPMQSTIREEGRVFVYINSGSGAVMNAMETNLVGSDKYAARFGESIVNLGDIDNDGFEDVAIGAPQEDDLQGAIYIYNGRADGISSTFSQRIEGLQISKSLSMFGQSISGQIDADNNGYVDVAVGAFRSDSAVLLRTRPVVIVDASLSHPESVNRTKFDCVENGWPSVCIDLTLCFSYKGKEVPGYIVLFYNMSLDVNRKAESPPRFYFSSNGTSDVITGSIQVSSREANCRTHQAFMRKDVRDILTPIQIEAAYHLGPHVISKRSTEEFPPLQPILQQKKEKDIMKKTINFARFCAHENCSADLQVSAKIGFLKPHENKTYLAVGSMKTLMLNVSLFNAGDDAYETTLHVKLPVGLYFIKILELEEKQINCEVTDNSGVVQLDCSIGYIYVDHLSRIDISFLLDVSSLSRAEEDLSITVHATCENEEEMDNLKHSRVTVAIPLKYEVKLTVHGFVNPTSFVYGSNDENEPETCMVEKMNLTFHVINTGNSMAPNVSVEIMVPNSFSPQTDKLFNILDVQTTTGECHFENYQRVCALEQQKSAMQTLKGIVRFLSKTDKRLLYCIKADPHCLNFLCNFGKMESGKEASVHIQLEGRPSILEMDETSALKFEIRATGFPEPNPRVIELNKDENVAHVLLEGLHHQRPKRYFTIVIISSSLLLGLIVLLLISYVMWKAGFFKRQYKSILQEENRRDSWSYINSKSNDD

Compound | percent of DMSO control GFP [1] | GFP response vs DMSO [2] | percent response of DMSO control [3] | GFP response vs DMSO [4] | GFP response, % of DMSO [5] | double positive events [6] [%] | vesicle binding response [6] | inhibition [7] | superoxide response (% of plate) [8] | aptamer binding inhibition [9] | response [10] | inhibition [11] | response [12] | binding (% of control) [13] | efflux inhibition (fraction of control) [14] | inhibition [15] | differentiation response [16]
COc1cccc2c(O)cc(=O)n(C)c12 | 96.9% (inactive) | 111% (inactive) | 96.7% (inactive) | 116% (inactive) | 100% (inactive) | 61.5 | 169% (inactive) | 3.67% (inactive) | 98.4% (inactive) | -1% (inactive) | 5.82% (inactive) | 25% (inactive) | -5.16% (inactive) | 101% (inactive) | -0.17 (inactive) | 4% (inactive) | -21.6% (inactive)
O=C(O)C1CSC(c2ccc3c(c2)OCO3)N1 (stereo not drawn) | 93.9% (inactive) | 121% (inactive) | 101% (inactive) | 78.7% (inactive) | 90.3% (inactive) | 61.8 | 197% (inactive) | -7.12% (inactive) | 86.1% (inactive) | 3% (inactive) | -4.07% (inactive) | -4.96% (inactive) | 0.02% (inactive) | 105% (inactive) | -0.2 (inactive) | 9% (inactive) | -4.91% (inactive)
CC1Cc2ccccc2N1NC(=O)c1ccc(Cl)c(S(N)(=O)=O)c1 (stereo not drawn) | 105% (inactive) | 103% (inactive) | 105% (inactive) | 106% (inactive) | 114% (inactive) | 41.4 | 19.9% (active) | 3.14% (inactive) | 99.9% (inactive) | 1% (inactive) | -28.6% (inactive) | 7.39% (inactive) | 2.79% (inactive) | 99.5% (inactive) | 0.04 (inactive) | 7% (inactive) | 11.8% (inactive)
Cc1cccc2c(=O)n3c(nc12)CCCCC3 | 99.3% (inactive) | 101% (inactive) | 97.6% (inactive) | 119% (inactive) | 104% (inactive) | 57 | 172% (inactive) | -14.5% (inactive) | 105% (inactive) | -3% (inactive) | -4.11% (inactive) | -3.62% (inactive) | 0.7% (inactive) | 105% (inactive) | -0.41 (inactive) | 2% (inactive) | 36.4% (inactive)
O=C(O)C(O)c1ccccc1 (stereo not drawn) | 101% (inactive) | 95.6% (inactive) | 105% (inactive) | 99.1% (inactive) | 102% (inactive) | 53.8 | 90.5% (inactive) | -6.45% (inactive) | 96.6% (inactive) | 5% (inactive) | 3.86% (inactive) | -5.56% (inactive) | 1.56% (inactive) | 104% (inactive) | -0.12 (inactive) | 12% (inactive) | -3.11% (inactive)
CC12CCC(C(=O)N3CCc4ccccc43)(CC1=O)C2(C)C (stereo not drawn) | 101% (inactive) | 102% (inactive) | 97.6% (inactive) | 95.9% (inactive) | 91.2% (inactive) | 60.3 | 115% (inactive) | -2.43% (inactive) | 108% (inactive) | 13% (inactive) | -16.3% (inactive) | 5.6% (inactive) | 2.72% (inactive) | 102% (inactive) | -0.24 (inactive) | 4% (inactive) | -10.4% (inactive)
CCOc1ccc2ccccc2c1CNc1nnnn1C | 102% (inactive) | 103% (inactive) | 107% (inactive) | 94% (inactive) | 96.2% (inactive) | 65.8 | 1400% (inactive) | 18.2% (inactive) | 91% (inactive) | 3% (inactive) | -8.39% (inactive) | -1.6% (inactive) | 1.46% (inactive) | 98.4% (inactive) | 0.05 (inactive) | 8% (inactive) | 13.9% (inactive)
CNc1c2c(nn1C)CCCC2 | 104% (inactive) | 97.7% (inactive) | 106% (inactive) | 97% (inactive) | 106% (inactive) | 62.2 | 126% (inactive) | 1.59% (inactive) | 115% (inactive) | 5% (inactive) | 1.87% (inactive) | -17.3% (inactive) | -7.05% (inactive) | 101% (inactive) | -0.19 (inactive) | -3% (inactive) | -3.11% (inactive)
CC(C)(Sc1cc(C(C)(C)C)c(O)c(C(C)(C)C)c1)Sc1cc(C(C)(C)C)c(O)c(C(C)(C)C)c1 | 101% (inactive) | 105% (inactive) | 107% (inactive) | 101% (inactive) | 106% (inactive) | 60.1 | 170% (inactive) | -2.43% (inactive) | 90.1% (inactive) | -5% (inactive) | 1.22% (inactive) | 10.6% (inactive) | -3.38% (inactive) | 102% (inactive) | -0.03 (inactive) | 21% (inactive) | -17.7% (inactive)
COC(=O)C1=C(C)NC(C)=C([N+](=O)[O-])C1c1ccccc1C(F)(F)F (stereo not drawn) | 101% (inactive) | 110% (inactive) | 98.6% (inactive) | 97% (inactive) | 105% (inactive) | 58.2 | 160% (inactive) | 9.63% (inactive) | 102% (inactive) | 0% (inactive) | 4.56% (inactive) | -3.68% (inactive) | 3.77% (inactive) | 106% (inactive) | -0.3 (inactive) | 4% (inactive) | -7.5% (inactive)
CC(=O)N(CCC1(c2ccc(C)cc2)CCOC(C(C)C)C1)Cc1ccco1 (stereo not drawn) | 93.9% (inactive) | 108% (inactive) | 116% (inactive) | 82% (inactive) | 96.6% (inactive) | 46.3 | 74.9% (active) | -16.8% (inactive) | 99.9% (inactive) | -4% (inactive) | -3.21% (inactive) | 3.24% (inactive) | -0.03% (inactive) | 99.6% (inactive) | 0.05 (inactive) | 9% (inactive) | -1.64% (inactive)
Cc1cccc(Nc2ccccc2C(=O)O)c1C | 99.5% (inactive) | 102% (inactive) | 86.7% (inactive) | 114% (inactive) | 102% (inactive) | 65.8 | 236% (inactive) | 4.84% (inactive) | 87.1% (inactive) | -1% (inactive) | -5.24% (inactive) | -8.96% (inactive) | -29.3% (inactive) | 101% (inactive) | 0.08 (inactive) | 5% (inactive) | -12.9% (inactive)
Cc1cc(=O)[nH]c(=S)[nH]1 | 97% (inactive) | 109% (inactive) | 106% (inactive) | 79.2% (inactive) | 96.6% (inactive) | 64.4 | 223% (inactive) | 12.3% (inactive) | 113% (inactive) | -9% (inactive) | -11.1% (inactive) | -0.05% (inactive) | 0.42% (inactive) | 104% (inactive) | 0.12 (inactive) | 12% (inactive) | 0.82% (inactive)
COc1cc2c(cc1OC)C(=S)NC(C)(C)C2 | 102% (inactive) | 106% (inactive) | 100% (inactive) | 95.3% (inactive) | 102% (inactive) | 60.1 | 1280% (inactive) | -11.9% (inactive) | 110% (inactive) | 0% (inactive) | 0.62% (inactive) | 22% (inactive) | -4.8% (inactive) | 101% (inactive) | 0.08 (inactive) | -13% (inactive) | 6.11% (inactive)
C[C@]12CC[C@@H]3c4ccc(O)cc4[C@@H](O)C[C@H]3[C@@H]1CC[C@@H]2O | 103% (inactive) | 101% (inactive) | 108% (inactive) | 98% (inactive) | 104% (inactive) | 59.1 | 53.4% (inactive) | 5.61% (inactive) | 106% (inactive) | 26% (inactive) | -0.21% (inactive) | -3.62% (inactive) | -0.11% (inactive) | 102% (inactive) | -0.29 (inactive) | 11% (inactive) | -3.11% (inactive)
CN(C)CCOC(c1ccccc1)c1ccccc1 (tested in a mixture with another compound) | 103% (inactive) | 99.3% (inactive) | 98.9% (inactive) | 91.4% (inactive) | 96.4% (inactive) | 58.3 | 138% (inactive) | 13% (inactive) | 91.9% (inactive) | 3% (inactive) | -5.43% (inactive) | -10.1% (inactive) | -1% (inactive) | 93.3% (inactive) | 0.27 (inactive) | 2% (inactive) | 5.13% (inactive)
Cc1cc(=O)oc2c(CN(C)Cc3ccccc3)c(O)ccc12 | 100% (inactive) | 106% (inactive) | 105% (inactive) | 94.7% (inactive) | 96.2% (inactive) | 62.4 | 434% (inactive) | 12% (inactive) | 97.6% (inactive) | 3% (inactive) | 0.85% (inactive) | -2.59% (inactive) | 1.53% (inactive) | 97.4% (inactive) | 0.11 (inactive) | 10% (inactive) | 0.24% (inactive)
CCOc1ccc(C(=O)N2CCCC2C(=O)O)cc1 (stereo not drawn) | 97.9% (inactive) | 101% (inactive) | 100% (inactive) | 103% (inactive) | 102% (inactive) | 62.9 | 163% (inactive) | 13.4% (inactive) | 107% (inactive) | 6% (inactive) | -15.7% (inactive) | 1.45% (inactive) | 6.32% (inactive) | 101% (inactive) | -0.04 (inactive) | 6% (inactive) | -1.05% (inactive)
O=c1c2[nH]c3ccccc3c2ncn1CCC1=CCCCC1 | 91.7% (inactive) | 127% (inactive) | 103% (inactive) | 82% (inactive) | 89.6% (inactive) | 62.1 | 149% (inactive) | 14.2% (inactive) | 95.4% (inactive) | -3% (inactive) | -1.85% (inactive) | -5.27% (inactive) | 0.28% (inactive) | 101% (inactive) | 0.01 (inactive) | 13% (inactive) | 1.64% (inactive)

From PubChem BioAssay
